Molecules are shown by their SMILES. Results filed as inconclusive are left out. Unmarked numbers belong to inactive results. Active and inactive are the calls of the source. The call rests on the fitted dose curve; in most records, active means well fitted curve in the direction sought with a large enough effect in the repeat runs; inconclusive means weak or mixed curves; inactive means no such curve, though single readings can be large; an effect the other way counts as inactive or inconclusive.

Experimental findings from PubChem BioAssay (Tox21) are described below.

Assay [1] in a line: qHTS RealTime-Glo MT Cell Viability Assay in HEK293 cells - 40 hour (AID 1224874). Further: nearly all actives have a fitted effect of over 50% in size. Further: potency means the concentration at half of the fitted maximal effect. Particulars: RealTime-Glo luminescence; max response: active compounds read low. The essentials:
(§1)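 Nonlytic bioluminescent viability monitoring. HEK293 at 600 cells/well with reagent; 5 h settle; compound transfer by pintool; plates held at 37 C and read at set time points.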
For orientation: In qHTS, concentration-response curves come from the screen itself.

A short description of assay [2]: A CellTox Green Cytotoxicity Assay to monitor cytotoxicity in HepG2 cells - 24 hour (AID 1224878). Further: nearly all actives have a fitted effect of over 45% in size. Further: potency means the concentration at half of the fitted maximal effect. The following applies: CellTox Green fluorescence; series mostly up to 76.8 µM. The essentials: (§2)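 Real-time, homogeneous cytotoxicity readout: dead-cell DNA staining by CellTox Green in HepG2 monolayers, fluorescence measured at timed intervals up to 40 h of continuous compound exposure.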

Assay [3] in a line: A CellTox Green Cytotoxicity Assay to monitor cytotoxicity in HepG2 cells - 40 hour (AID 1224879). Further: nearly all actives have a fitted effect of over 40% in size. Further: potency means the concentration at half of the fitted maximal effect. Particulars: CellTox Green fluorescence; series mostly up to 76.8 µM. The essentials:
as §2

Assay [4] can be described thus: qHTS RealTime-Glo MT Cell Viability Assay in HepG2 cells - 8 hour (AID 1224873). Further: nearly all actives have a fitted effect of over 55% in size. Particulars: RealTime-Glo luminescence; series mostly up to 76.8 µM. The gist of the method: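 HepG2 cells (600/well) mixed with RealTime-Glo MT reagent, settled 5 h at 37 C/5% CO2 before compound addition. Nonlytic NanoLuc luminescence from viable-cell prosubstrate reduction read repeatedly during 40 h treatment at 37 C.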

The nature of assay [5]: A CellTox Green Cytotoxicity Assay to monitor cytotoxicity in HEK293 cells - 24 hour (AID 1224875). Further: nearly all actives have a fitted effect of over 45% in size. Further: potency means the concentration at half of the fitted maximal effect. The following applies: CellTox Green fluorescence; series mostly up to 76.8 µM. The essentials: (§3)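 Cytotoxicity was tracked continuously in HEK293 cells by a DNA-binding dye excluded from viable cells. Compounds were transferred in DMSO 5 h after seeding; fluorescence was recorded at intervals up to 40 h.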

Assay [6] is described as follows: A CellTox Green Cytotoxicity Assay to monitor cytotoxicity in HepG2 cells - 16 hour (AID 1224876). Further: nearly all actives have a fitted effect of over 45% in size. Further: potency means the concentration at half of the fitted maximal effect. The following applies: CellTox Green fluorescence; series mostly up to 76.8 µM. The gist of the method:
as §2

Assay [7] is described as follows: qHTS RealTime-Glo MT Cell Viability Assay in HEK293 cells - 0 hour (AID 1224880). Further: nearly all actives have a fitted effect of over 45% in size. Further: potency means the concentration at half of the fitted maximal effect. The following applies: RealTime-Glo luminescence; series mostly up to 76.8 µM. The essentials: as §1
Assay [8] is described as follows: A CellTox Green Cytotoxicity Assay to monitor cytotoxicity in HEK293 cells - 40 hour (AID 1224871). Further: nearly all actives have a fitted effect of over 45% in size. Further: potency means the concentration at half of the fitted maximal effect. Particulars: CellTox Green fluorescence; series mostly up to 76.8 µM. The essentials: as §3
Assay [9] can be described thus: qHTS RealTime-Glo MT Cell Viability Assay in HepG2 cells - 32 hour (AID 1224877). Further: nearly all actives have a fitted effect of over 55% in size. Further: potency means the concentration at half of the fitted maximal effect. The following applies: RealTime-Glo luminescence; series mostly up to 76.8 µM. The essentials:
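Tox21 10K library screened in qHTS format on HepG2 cells carrying RealTime-Glo reagents. Compounds were added after a 5 h preincubation, and the luminescent signal from continuous culture was measured repeatedly during 40 h treatment.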

A short description of assay [10]: qHTS RealTime-Glo MT Cell Viability Assay in HEK293 cells - 16 hour (AID 1224872). Further: nearly all actives have a fitted effect of over 50% in size. Further: potency means the concentration at half of the fitted maximal effect. The following applies: RealTime-Glo luminescence; series mostly up to 76.8 µM. The essentials:
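Luminescence generated by NanoLuc from substrate produced by living HEK293 cells served as the viability signal. Each value reflects the reading at its stated time point during continuous 40 h compound exposure at 37 C.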
On the % scale 0 is the no-effect control and ±100 the full control effect.

Take `OCCN1CCN(CCCN2c3ccccc3Sc3ccc(C(F)(F)F)cc32)CC1`: the Potency in assay [1] is 23.9 µM (active); in assay [2], 26.8 µM (active); in assay [3], 26.8 µM (active).
Regarding `C/C=C/C=C/COC(=O)C(C)C`, the Potency entry in [4], in assay [5], in assay [6] and in [7] was “inactive” throughout. Besides, the Potency in [3] was 43.6 µM (active).
Take `CC(C)(C)c1csc(-c2cc3cc(OCc4ccccc4CC(=O)O)ccc3o2)n1`: the Potency was 54.9 µM (active) in assay [8]; 38.9 µM (active) in assay [1]; 54.9 µM (active) in [5]; 54.9 µM (active) in [6]; 54.9 µM (active) in [2]; 54.9 µM (active) in assay [3]. Further, the Potency result in assay [9] and in assay [7] was “inactive” throughout.
In the case of `OC12N=C(c3ccccc3)SC1Cc1cc(Cl)ccc12` (configuration not stated), the Potency result in assay [8], in assay [4], in [5], in assay [6], in assay [9] and in assay [7] was “inactive” each time.
For the compound `CCCc1ccc(OCC(=O)N2CCN(C(=O)COc3ccc(CCC)cc3OC)CC2)c(OC)c1`, the Potency was 9.52 µM (active) in assay [10], 8.49 µM (active) in assay [1], 26.8 µM (active) in assay [2] and 21.3 µM (active) in assay [3]. The Potency entry in assay [5] and in [7] was “inactive” throughout.
For the compound `c1ccc(C(O[C@@H]2CCCN(CCc3ccc4c(c3)OCO4)C2)c2ccccc2)cc1`, the Potency entry in [8], in assay [4], in [5], in [6], in assay [9] and in [2] was “inactive” throughout. Besides, in [7], the Potency result was “inactive”.
In the case of `CCCCCCCC/C=C\CCCCCCCCN`, the figures for the Potency in assay [8] and in assay [5] were 23.9 µM (active) and 21.3 µM (active), respectively.
Turning to `COc1ccc2cc1Oc1ccc(cc1)C[C@H]1c3c(cc4c(c3Oc3cc5c(cc3OC)CCN(C)[C@@H]5C2)OCO4)CCN1C`, the Potency in assay [1] was 6.74 µM (active); in assay [6], 19 µM (active); in assay [9], 23.9 µM (active); in assay [2], 23.9 µM (active); in [3], 21.3 µM (active). The Potency entry in [7] was “inactive”.
As for `CCCCCCCCCCC[C@@H](C[C@@H]1OC(=O)[C@H]1CCCCCC)OC(=O)[C@H](CC(C)C)NC=O`, the Potency entry in [4], in assay [5], in [6], in assay [9], in [2] and in [7] was “inactive” throughout. Further, the results for the Potency in [1] and in assay [3] were 6.74 µM (active) and 19 µM (active), respectively.
For the compound `CN1CCN(Cc2cc(-c3ccc4[nH]c(=O)oc4c3)co2)[C@@H](c2ccc(F)cc2)C1`, the Potency entry in assay [4], in [5] and in assay [7] was “inactive” in each case. Besides, the Potency in assay [1] is 26.5 µM (active); in assay [2], 42 µM (active); in assay [3], 42 µM (active).
As to `O=C1CCc2ccc(OCCCCN3CCN(c4cccc(Cl)c4Cl)CC3)cc2N1`, the results for the Potency in assay [10], in assay [1] and in assay [3] were 10.7 µM (active), 9.52 µM (active) and 26.8 µM (active), respectively. The Potency entry in assay [5], in [6] and in [7] was “inactive” throughout.
With `O=C1OC2(c3ccc(O)cc3Oc3cc(O)ccc32)c2ccc(N=C=S)cc21`, the Potency is 12.5 µM (active) in assay [8]; 17.7 µM (active) in assay [5]; 15.8 µM (active) in assay [6]; 15.8 µM (active) in assay [2]; 15.8 µM (active) in assay [3]; 44.4 µM (active) in assay [7].
Consider `C=C(C)C(=O)OCCCCCCCCCC`, for which the Potency entry in assay [10], in assay [4], in [6], in [9], in assay [2] and in assay [3] was “inactive” each time. Also, the Potency entry in assay [7] was “inactive”. The max response in [1] was 14.3%.
For `Sc1nc2ccccc2s1`, the Potency entry in assay [10], in assay [4], in assay [6], in [9] and in [7] was “inactive” in each case. Moreover, the max response in [1] was 15.8%.
For the compound `Nc1cc(Cl)c(O)c(Cl)c1`, the Potency result in assay [10], in assay [5], in assay [6], in assay [9], in assay [2] and in [3] was “inactive” in each case. Further, in assay [7], the Potency entry is “inactive”. Further, in [1], the max response was -1.5%.
In the case of `CNC(=O)c1ccccc1Sc1ccc2c(/C=C/c3ccccn3)n[nH]c2c1`, the Potency in [1] is 8.49 µM (active). The Potency result in assay [5], in assay [6], in assay [9], in [2] and in [3] was “inactive” each time.
Regarding `COc1ccc(NC(=O)CC(C)=O)cc1`, the Potency result in assay [10], in assay [4], in assay [6], in [9], in assay [2] and in assay [3] was “inactive” throughout. Further, the Potency result in assay [7] is “inactive”. For the same compound, the max response in assay [1] was 8.59%.
`CCO[C@@H]1O[C@H](C(COCc2ccccc2)OCc2ccccc2)[C@H](OCc2ccccc2)[C@H]1O` (some centres not stated): the Potency result in [8], in [5], in [6], in [9], in assay [2] and in assay [7] was “inactive” in each case.
`CCn1c2ccccc2c2cc([N+](=O)[O-])ccc21`: the Potency result in [8], in [5], in assay [6], in assay [9], in assay [2] and in assay [3] was “inactive” each time. The Potency entry in [7] was “inactive”. Also, the max response in assay [1] is -23.8%.
As for `CCOC(=O)c1ccc(C2CCC(NC[C@H](O)COc3ccc(O)c(NS(C)(=O)=O)c3)CC2)cc1` (some centres not stated), the Potency in [10] was 20.2 µM (active); in assay [1] it was 20.2 µM (active); in [9], 45.2 µM (active); in assay [2], 50.7 µM (active); in assay [3] it was 45.2 µM (active). For the same compound, the Potency entry in [7] was “inactive”.
As for `Cc1cc(C(C)(C)C)c(O)c(C)c1Cn1c(=O)n(Cc2c(C)cc(C(C)(C)C)c(O)c2C)c(=O)n(Cc2c(C)cc(C(C)(C)C)c(O)c2C)c1=O`, the Potency entry in assay [8], in assay [5], in assay [6], in [2], in [3] and in assay [7] was “inactive” in each case. Also, the Potency in assay [1] was 21.9 µM (active).
Regarding `O=C(c1ccc(O)c(O)c1)c1ccc(O)cc1O`, the Potency result in assay [10], in assay [4], in [9] and in assay [7] was “inactive” each time. Moreover, the Potency in assay [1] is 24.5 µM (active).
